# PP1 counter = counter-screen for PP5 inhibitors: inhibitors of human PP1-alpha; 320,000 compounds, 0.9% hits; inhibition, % at 6.7 µM; purified PP1alpha, OMFP fluorescence;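 active = inhibition above the mean inhibition of all tested compounds plus 3 SD, computed separately for each screening campaign, cut at about 15% in these data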
# Target sequence (P62136 whole entry, looked up): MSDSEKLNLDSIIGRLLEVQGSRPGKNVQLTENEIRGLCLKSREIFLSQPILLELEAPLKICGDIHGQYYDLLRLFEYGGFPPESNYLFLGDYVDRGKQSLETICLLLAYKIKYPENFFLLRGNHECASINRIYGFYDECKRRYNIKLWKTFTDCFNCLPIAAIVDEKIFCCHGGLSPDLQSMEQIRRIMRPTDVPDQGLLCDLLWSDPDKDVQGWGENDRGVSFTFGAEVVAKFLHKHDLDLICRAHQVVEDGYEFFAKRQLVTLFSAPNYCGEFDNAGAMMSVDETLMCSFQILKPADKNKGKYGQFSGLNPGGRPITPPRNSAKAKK
# PREPL inhibitor = inhibits the human prolyl oligopeptidase-like enzyme | inhibition, % at 5.96 µM | AID 2751 | recombinant PREPL, fluorescence polarization activity-based probe | 320,000 compounds, 0.68% hits | Q4J6C6; in the data active = inhibition above about 43%
# PP5 primary = blocks human protein phosphatase 5 activity; 320,000 compounds, 0.18% hits; inhibition, % at 6.7 µM; P53041; purified PP5c, OMFP substrate fluorescence;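 active = inhibition above the campaign's mean inhibition across all tested compounds plus 3 SD, cut at about 9.5% in these data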
# Rpn11 block = inhibitors of human proteasome Rpn11; human 26S proteasome, Ub4-pepOG fluorescence polarization; 20S core pre-blocked with epoxomicin; AID 588493; inhibition, % at 20 µM; 360,000 compounds, 0.59% hits; O00487;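 active = inhibition at 20 µM, scaled to each plate's controls, above about 33%, limit read from the data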
# Target sequence (O00487 whole entry, looked up): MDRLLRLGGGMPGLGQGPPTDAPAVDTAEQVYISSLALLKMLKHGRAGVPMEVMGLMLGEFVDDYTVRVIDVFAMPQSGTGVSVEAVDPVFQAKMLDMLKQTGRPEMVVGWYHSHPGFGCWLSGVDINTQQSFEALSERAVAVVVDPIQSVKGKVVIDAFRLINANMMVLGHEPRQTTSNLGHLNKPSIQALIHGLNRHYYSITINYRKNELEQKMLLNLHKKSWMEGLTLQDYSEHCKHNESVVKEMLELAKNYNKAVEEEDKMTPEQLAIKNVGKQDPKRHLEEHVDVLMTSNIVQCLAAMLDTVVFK
# NadD block = inhibitors of Staphylococcus aureus NadD; purified NadD enzyme, colorimetric absorbance read-out; inhibition, % at 20 µM; 360,000 compounds, 0.78% hits; AID 602399; in the data active = inhibition above about 26%
# Rpn11 confirm = confirmation of human proteasome Rpn11 inhibitors | shares compounds with Rpn11 block | purified human 26S proteasome, Ub4-pepOG fluorescence polarization; proteasome pretreated with epoxomicin | inhibition, % at 20 µM | 1,900 compounds, 29% hits | AID 602318
# MMP-2 inh = blocks human MMP-2, flagging nonselective RPN11 hits; 1,900 compounds, 4% hits; shares compounds with Rpn11 block; inhibition, % at 20 µM; recombinant MMP-2, FRET peptide cleavage fluorescence;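 also: human MMP-2 activated beforehand with APMA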
# Thrombin FP = counter-screen for RPN11 inhibitors: inhibition of bovine thrombin; bovine thrombin cleavage of Ub4-pepOG, fluorescence polarization; shares compounds with Rpn11 block; inhibition, % at 20 µM; 1,900 compounds, 13% hits; AID 602333;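 active = mean inhibition at least 40% at 20 µM, or signal 3 deviations below plate average, so some actives read negative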
# NadD conf = NadD (S. aureus) inhibition, single concentration confirmation; shares compounds with NadD block; purified S. aureus NadD, colorimetric enzyme assay; inhibition, % at 20 µM; 2,000 compounds, 13% hits; AID 624309; in the data active = inhibition mostly above about 42%, no sharp cut-off; inactive = mostly below about 42%
# Hits are given with their value; n = inactive; x = not tested or not shown; + = active, no number. Rows were chosen to be rich in hits. Some 2.4% of all compounds tested hit in one or more screens of this group. Rule as the data show it, unless noted: active = inhibition above about 40%; inactive = the rest.
SMILES,PP1 counter,PREPL inhibitor,PP5 primary,Rpn11 block,NadD block,Rpn11 confirm,MMP-2 inh,Thrombin FP,NadD conf
COc1ccccc1C(=O)NCCN1CCN(C(=O)c2ccccc2OC)CC1,n,n,n,n,n,x,x,x,x
O=C(Nc1cccc2nsnc12)c1ccc(-c2cccc(Cl)c2)o1,n,n,n,72,45,n,n,n,n
O=C(O)C(Cc1ccccc1)N1C(=O)/C(=C/C=C/c2ccco2)SC1=S (stereo not drawn),x,x,x,175,n,178,n,53,x
CCOc1ccc(S(=O)(=O)N2CCC(C(=O)NCc3ccncc3)CC2)cc1C,n,n,n,n,n,x,x,x,x
CCN1C(=O)/C(=C/C=C2/Sc3ccccc3N2CCO)SC1=S,n,n,n,52,n,n,n,n,x
Nc1nc(SCc2ccc(Cl)cc2Cl)nc2nc3c(cc12)CCCC3,n,n,n,42,36,46,n,n,n
Nc1c(C(=O)NCc2ccccc2)nnn1Cc1ccccc1,n,n,n,n,n,x,x,x,x
CCOc1ccccc1NC(=O)C(OC(=O)c1ccc(NC(=O)CC#N)cc1)c1ccccc1 (stereo not drawn),n,n,n,45,28,n,n,n,n
O=C(CC1OC(=O)c2ccccc21)Nc1cc(Cl)ccc1N1CCCC1 (stereo not drawn),n,n,n,65,32,62,n,n,n
O=C(/C=C/c1ccco1)NC(=S)Nc1ccccc1,n,n,n,n,n,x,x,x,x
COc1ccc(S(=O)(=O)Nc2cccc(S(=O)(=O)N3CCCCCC3)c2)cc1,n,n,n,n,n,x,x,x,x
Fc1ccc(-[n+]2nc(Nc3ccccc3)sc2-c2c(Cl)cccc2Cl)cc1,n,n,n,n,n,x,x,x,x
O=C(Nc1ccc(-n2cnnn2)cc1)c1cn2ccccc2n1,n,n,n,87,n,n,n,n,x
CCCCCCCCCCCCCCC(O)C[N+](C)(CCO)CCO (stereo not drawn),x,x,x,82.6,n,42.3,n,n,x
Cc1ccc(S(=O)(=O)NCC(=O)OCC(=O)NCc2ccco2)cc1,x,n,x,n,n,x,x,x,x
CCCCNC(=O)C1(C)CCC(=O)N1C1CCN(Cc2ccccc2)CC1 (stereo not drawn),x,x,x,n,n,x,x,x,x
Cc1ccc(CNC(=O)c2ccc(N3CCC4(CC3)CC(c3cccc(Br)c3)=NO4)c([N+](=O)[O-])c2)cc1,n,n,n,n,n,x,x,x,x
COc1ccc(-n2cccc2/C=C2/NC(=O)N(c3cccc(Cl)c3)C2=O)cc1,n,n,n,41.4,n,n,n,n,x
CC(Sc1nnc(Nc2ccccc2)s1)C(=O)Nc1nc(-c2ccccc2)cs1 (stereo not drawn),n,n,n,n,n,x,x,x,x
O=C(/C=C/c1ccco1)Nc1ccc(-c2nc3ccccc3[nH]2)cc1,n,n,n,56,34,n,n,n,n
COc1ccccc1N1CCN(C(=O)c2cccc(C(=O)N3CCN(c4ccccc4OC)CC3)c2)CC1,n,n,n,n,n,x,x,x,x
N=c1c(S(=O)(=O)c2ccc(Br)cc2)cc2c(=O)n3ccccc3nc2n1C1CCCCC1,n,n,n,n,42,x,x,x,n
Cc1ccc2[nH]c3c(c2c1)CN(C(=O)CN1CCCc2ccccc21)CC3,n,n,n,x,n,x,x,x,x
Cc1cc(C)c2nc(NNC(=O)c3cc(=O)c4ccccc4o3)sc2c1,n,n,n,47,59,n,n,n,62
Cc1nc2cc(NC(=O)N3CCN(c4ccccn4)CC3)ccc2o1,n,n,n,n,n,x,x,x,x
SMILES,PP1 counter,PREPL inhibitor,PP5 primary,Rpn11 block,NadD block,Rpn11 confirm,MMP-2 inh,Thrombin FP,NadD conf
Cc1cc(C)n2c(SCC(O)=C(C#N)c3nc4ccccc4[nH]3)nnc2n1,x,x,x,n,n,x,x,x,x
COc1ccc(F)cc1C1=CC(=O)C[C@H](c2ccc3c(c2)OCO3)C1,n,n,n,n,n,x,x,x,x
COc1ccccc1NC(=O)c1sc2ncn(CC(=O)Nc3ccccc3)c(=O)c2c1C,n,n,n,49,30,n,n,n,n
CCCCN(C=O)c1c(CC)nc2c(OCCOc3ccccc3)cccn12,x,x,x,n,n,x,x,x,x
COc1cc(/C=C/c2ccc3cccc(O)c3n2)c(Br)cc1O,n,n,n,39,28,n,n,n,n
O=C(NC1CCCCC1)c1csnn1,x,x,x,n,n,x,x,x,x
CC1(C)CC(=O)C(C=NCC2CCN(C(=O)Cc3ccccc3)CC2)=C(O)C1,n,n,n,137,36,93,n,n,n
O=C1CCCC2=C1C(c1ccco1)Nc1ccc(C(=O)c3ccccc3)cc1N2 (stereo not drawn),n,n,n,n,35,x,x,x,n
CN1CCN(C(=O)CN(C2CCCCC2)S(=O)(=O)c2ccccc2)CC1,x,x,x,n,n,x,x,x,x
CC[n+]1c(/C=C/Nc2ccccc2)sc2ccccc21,n,n,n,n,n,x,x,x,x
CC1(OC(=O)c2cnc3ccccc3n2)C(=O)C=C2C=C(c3ccc(C#N)cc3)OC=C2C1=O (stereo not drawn),n,n,n,x,x,x,x,x,x
CN1CCN(S(=O)(=O)c2ccc(NC(=O)COc3ccccc3Cl)cc2)CC1,n,n,n,n,n,x,x,x,x
N=c1c(S(=O)(=O)c2ccc(Br)cc2)cc2c(=O)n3ccccc3nc2n1Cc1ccccc1,n,n,n,n,32,x,x,x,n
FC(F)Oc1ccc(NC(=S)NNc2ccnc3cc(Cl)ccc23)cc1,n,n,n,50,32,84,n,+,n
CC(C)(C)OC(=O)[C@H](Cc1ccccc1)NC(=O)c1ncn2c1c(=O)[nH]c1ccc(Br)cc12,x,x,x,83,40,n,n,n,n
COc1ccccc1C(=O)Nc1ccc2c(c1)nc1n2CCN(C2CCCCC2)C1,n,n,n,n,35,x,x,x,n
COc1ccc2c3c(cccc13)N(C)N=C2C,17,n,n,n,52,x,x,x,n
CC(=O)Oc1ccc2ccc3ccc(C(C)=O)cc3c2c1,x,x,x,n,n,x,x,x,x
CC(C)Oc1ccc(F)cc1-c1cc(C(=O)N2CCc3ccccc3C2)[nH]n1,x,x,x,n,n,x,x,x,x

# High-throughput results: PubChem BioAssay, several laboratories
